The nature of assay [1]: Quantitative High-Throughput drug screen in 47 multiple myeloma cell lines against the NCATS MIPE library collection: ARP1_JJKsccF8 cell viability assay (AID 1918928; note: nearly all actives have a fitted effect of over 40% in size; note: potency is the fitted concentration of half-maximal effect). In a few lines:
(§1)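 Here, 48 h treatment with MIPE 4.0 agents at 37 °C preceded an ATP luminescence read. Plating density was 500 cells per well.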

Assay [2] in a line: Quantitative High-Throughput drug screen in 47 multiple myeloma cell lines against the NCATS MIPE library collection: Karpas620_DSMZ cell viability assay (AID 1918959). Note: nearly all actives have a fitted effect of over 30% in size. Note: potency is the fitted concentration of half-maximal effect. In a few lines:
(§2)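 Viability readout: CellTiter-Glo luminescence following 5 min room-temperature incubation with reagent. Prior exposure: 48 h, 37C, humidified 5% CO2, 500 cells per well.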

Assay [3] is described as follows: Quantitative High-Throughput drug screen in 47 multiple myeloma cell lines against the NCATS MIPE library collection: KMM1_JCRB cell viability assay (AID 1918960). Note: nearly all actives have a fitted effect of over 30% in size. Note: potency is the fitted concentration of half-maximal effect. In a few lines:
as §1

Assay [4] can be described thus: Quantitative High-Throughput drug screen in 47 multiple myeloma cell lines against the NCATS MIPE library collection: JIM3_ECACC cell viability assay (AID 1918963; note: nearly all actives have a fitted effect of over 35% in size; note: potency is the fitted concentration of half-maximal effect). In a few lines: as §2
Assay [5] is described as follows: Quantitative High-Throughput drug screen in 47 multiple myeloma cell lines against the NCATS MIPE library collection: INA6_PLB cell viability assay (AID 1918965; note: nearly all actives have a fitted effect of over 55% in size; note: potency is the fitted concentration of half-maximal effect). In a few lines: (§3)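 Approved and investigational drugs from MIPE 4.0 were added by pin tool to 500 cells per well. After 48 hours at 37C, ATP-based CellTiter-Glo luminescence indicated remaining viability.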

A short description of assay [6]: Quantitative High-Throughput drug screen in 47 multiple myeloma cell lines against the NCATS MIPE library collection: JJN3_DSMZ cell viability assay (AID 1918966; note: nearly all actives have a fitted effect of over 50% in size; note: potency is the fitted concentration of half-maximal effect). The gist of the method:
as §3

Assay [7] in a line: Quantitative High-Throughput drug screen in 47 multiple myeloma cell lines against the NCATS MIPE library collection: ARD_JJKsccE7 cell viability assay (AID 1918929; note: potency is the fitted concentration of half-maximal effect). In a few lines:
as §3

A short description of assay [8]: Quantitative High-Throughput drug screen in 47 multiple myeloma cell lines against the NCATS MIPE library collection: JIM1_ECACC cell viability assay (AID 1918964; note: potency is the fitted concentration of half-maximal effect). In a few lines: as §3
Assay [9] can be described thus: Quantitative High-Throughput drug screen in 47 multiple myeloma cell lines against the NCATS MIPE library collection: KHM11_PLB cell viability assay (AID 1918962). Note: nearly all actives have a fitted effect of over 35% in size. Note: potency is the fitted concentration of half-maximal effect. In a few lines: as §2
Assay [10] in a line: Quantitative High-Throughput drug screen in 47 multiple myeloma cell lines against the NCATS MIPE library collection: Karpas417_ECACC cell viability assay (AID 1918961). The note with it: Karpas417 myeloma viability, CellTiter-Glo ATP luminescence, 48 h; viability (% of DMSO): at 45.8 µM (top of the series) unless noted. In a few lines:
as §3
In general terms: Cellular ATP, detected with luciferase, serves as a proxy for viable cell number.

Results filed as inconclusive are left out. Activity calls are given as the source filed them. Calls come from the whole dose curve; as a rule, active = well fitted curve in the direction sought with a large enough effect; inconclusive = small, poorly fitted or top-dose-only effect, or another doubt; inactive = no such curve, though single readings can be large; an effect the other way counts as inactive or inconclusive.

`CCCCNc1cc(C(=O)O)cc(S(N)(=O)=O)c1Oc1ccccc1`: the Potency entry in assay [1], in assay [2], in [3], in assay [4], in [5] and in assay [6] was “inactive” throughout.
For the molecule `CCn1c(-c2nonc2N)nc2cnc(Oc3cccc(NC(=O)c4ccc(OCCN5CCOCC5)cc4)c3)cc21`, the Potency is 18.7 µM (active) in [1]; 5.9 µM (active) in assay [7]; 7.43 µM (active) in assay [3]; 20.9 µM (active) in assay [4]; 5.9 µM (active) in [8]; 2.64 µM (active) in assay [5].
Consider `COc1ccccc1[C@H](c1cccc2ccccc12)[C@@](C)(C#N)C(=O)N1CCC(c2cccc(C(F)(F)F)c2)CC1`, for which the Potency is 8.33 µM (active) in assay [1]; 4.18 µM (active) in assay [7]; 6.62 µM (active) in assay [9]; 9.35 µM (active) in assay [4]; 1.87 µM (active) in [5]; 6.62 µM (active) in assay [6].
Turning to `CCOC(=O)C1=C[C@]2(CC)CCCN3CCc4c(n1c1ccccc41)[C@@H]32`, the Potency in assay [1] was 20.9 µM (active); in assay [2], 23.5 µM (active); in assay [3], 20.9 µM (active); in assay [9], 9.35 µM (active); in [4] it was 11.8 µM (active); in [8], 11.8 µM (active). Further, the Potency was 8.33 µM (active) in assay [5] and 18.7 µM (active) in assay [6].
`COc1ccc(CCN2CCN(CCCc3ccccc3)CC2)cc1OC`: the Potency result in [1] and in assay [4] was “inactive” in each case. Also, the Potency in [7] was 13.2 µM (active).
On to `CCOC(=O)N1CCC(=C2c3ccc(Cl)cc3CCc3cccnc32)CC1`, for which the Potency in assay [1] is 20.9 µM (active); in [7] it was 0.0017 µM (active). The Potency entry in assay [3], in assay [4] and in assay [8] was “inactive” each time.
Turning to `CC(C)NCC(O)COc1ccc(COCCOC(C)C)cc1` (stereo not drawn), the Potency entry in assay [1], in assay [2], in assay [3], in assay [9] and in assay [4] was “inactive” throughout.
With `CC(c1cc2ccccc2s1)N(O)C(N)=O` (stereo not drawn), the Potency entry in [1], in [7], in assay [3], in [4], in assay [8] and in assay [5] was “inactive” in each case.
In the case of `OCCn1cc(-c2cnc3nnn(Cc4ccc5ncccc5c4)c3n2)cn1`, the Potency entry in assay [1], in [7], in assay [2], in [4], in assay [8] and in [5] was “inactive” throughout.
Take `Cc1cccc(-c2nn(C(=S)Nc3ccccc3)cc2-c2ccnc3ccccc23)n1`: the Potency entry in assay [1], in [2] and in assay [3] was “inactive” throughout. In addition, the Potency in assay [4] was 13.2 µM (active).
Regarding `OC(CCN1CCCCC1)(c1ccccc1)C1CC2C=CC1C2` (stereo not drawn), the Potency entry in assay [1], in [2], in assay [3], in assay [10] and in assay [8] was “inactive” in each case.
In the case of `CC(=O)NC(C)c1ccc(Oc2ccc(OC(C)C)cc2)cc1` (stereo not drawn), the Potency in assay [1] was 16.6 µM (active); in assay [2], 0.296 µM (active); in assay [3], 2.64 µM (active); in assay [4], 3.32 µM (active); in [6], 16.6 µM (active). In assay [8], the Potency result was “inactive”.
On to `Cc1cc2c(C(C)C)c(O)c(O)c(C=O)c2c(O)c1-c1c(C)cc2c(C(C)C)c(O)c(O)c(C=O)c2c1O`, for which the Potency was 10.5 µM (active) in assay [1]; 8.33 µM (active) in [2]; 10.5 µM (active) in [9]; 8.33 µM (active) in assay [4]; 9.35 µM (active) in [5]; 18.7 µM (active) in [6]. Further, the Potency result in [3] is “inactive”.
For `Clc1cccc(Cl)c1NC1=NCCN1`, the Potency result in [1], in assay [2], in [3], in [9] and in assay [4] was “inactive” each time.
In the case of `CC(C)OC(=O)C1=CN(C(=O)c2ccc(F)c(F)c2)CC(C)(C)c2c1[nH]c1ccccc21`, the Potency entry in [1], in assay [7] and in assay [3] was “inactive” throughout.
On to `CCn1c(-c2nonc2N)nc2c(C#CC(C)(C)O)ncc(OC[C@H]3CCCNC3)c21`, for which the Potency in assay [1] was 0.59 µM (active); in [7], 0.148 µM (active); in assay [9], 7.43 µM (active); in assay [4], 9.35 µM (active); in assay [5], 4.18 µM (active).
With `C[C@]12CC[C@H](O)CC1=CC[C@@H]1[C@H]2CC[C@]2(C)C(c3cccnc3)=CC[C@H]12`, the Potency entry in assay [1], in assay [2], in [3] and in assay [4] was “inactive” in each case.
As to `Cc1[nH]c(=O)c(C#N)cc1-c1ccc2nccn2c1`, the Potency result in assay [1], in assay [7], in [3], in assay [9], in [4] and in assay [8] was “inactive” throughout. The Potency entry in assay [6] is “inactive”.
For `CCC(C)(C)C(=O)O[C@H]1C[C@@H](C)C=C2C=C[C@H](C)[C@H](CC[C@@H]3C[C@@H](O)CC(=O)O3)[C@H]21`, the Potency was 20.9 µM (active) in assay [1]; 16.6 µM (active) in assay [7]; 26.4 µM (active) in assay [3]; 13.2 µM (active) in assay [9]; 14.8 µM (active) in [4]; 7.43 µM (active) in assay [8]. Moreover, the Potency in [5] was 14.8 µM (active).
Turning to `CC[C@H](Nc1ncnc2nc[nH]c12)c1nc2cccc(F)c2c(=O)n1-c1ccccc1`, the Potency in assay [1] was 20.9 µM (active); in [9], 4.69 µM (active); in assay [4], 16.6 µM (active); in assay [5], 13.2 µM (active); in assay [6] it was 10.5 µM (active). Besides, the Potency result in assay [2], in assay [3] and in assay [10] was “inactive” each time.
For `O=C1[C@H](Cc2ccc(O)cc2)N2C(=O)CCN(C(=O)NCc3ccccc3)[C@H]2CN1Cc1cccc2ccccc12`, the Potency in [1] is 4.18 µM (active); in assay [9], 2.96 µM (active); in assay [6], 7.43 µM (active). For the same molecule, the Potency result in assay [2], in assay [3] and in [10] was “inactive” throughout.
For the molecule `NC(=O)c1ccc(I)c([N+](=O)[O-])c1`, the Potency entry in [1], in [7] and in assay [3] was “inactive” in each case. In addition, in assay [4], the Potency is 18.7 µM (active).
For `O=c1[nH]cnc2[nH]ncc12`, the Potency entry in [1], in [2], in assay [10], in assay [4] and in [8] was “inactive” throughout. The Potency in [7] was 23.5 µM (active).
